Bioassay records from PubChem.
RecA splice inh = inhibitors of M. tuberculosis RecA intein splicing | P9WHJ3 | inhibition, % (no concentration beside the values) | cell-free RecA intein splicing, fluorescence | hit rate 0.75% among 290,000 | AID 2221; in the data active means inhibition above about 30%;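 further: 0% = vehicle wells and 100% = reference inhibitor control wells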
Target sequence (P9WHJ3 whole entry, looked up, canonical isoform): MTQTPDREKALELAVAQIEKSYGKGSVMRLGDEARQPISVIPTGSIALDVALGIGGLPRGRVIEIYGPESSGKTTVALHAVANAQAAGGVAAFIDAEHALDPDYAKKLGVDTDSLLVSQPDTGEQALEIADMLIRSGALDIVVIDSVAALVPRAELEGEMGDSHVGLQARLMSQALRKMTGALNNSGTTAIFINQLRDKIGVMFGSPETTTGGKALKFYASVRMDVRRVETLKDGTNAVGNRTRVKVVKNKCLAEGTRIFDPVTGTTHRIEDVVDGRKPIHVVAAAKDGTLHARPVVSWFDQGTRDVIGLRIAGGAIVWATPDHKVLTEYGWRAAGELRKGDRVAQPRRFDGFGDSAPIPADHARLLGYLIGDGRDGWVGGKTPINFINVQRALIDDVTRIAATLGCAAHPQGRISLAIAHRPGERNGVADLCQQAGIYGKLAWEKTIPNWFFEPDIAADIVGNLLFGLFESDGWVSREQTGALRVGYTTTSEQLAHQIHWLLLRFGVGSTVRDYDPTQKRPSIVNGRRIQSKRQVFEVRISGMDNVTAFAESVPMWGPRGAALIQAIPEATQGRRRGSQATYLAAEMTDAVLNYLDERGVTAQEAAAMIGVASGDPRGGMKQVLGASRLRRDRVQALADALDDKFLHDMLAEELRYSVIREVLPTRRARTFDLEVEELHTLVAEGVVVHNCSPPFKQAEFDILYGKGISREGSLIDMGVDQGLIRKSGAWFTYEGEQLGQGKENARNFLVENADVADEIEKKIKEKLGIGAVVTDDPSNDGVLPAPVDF
BJeLR viability = BJeLR cell viability loss | BJeLR (HRASV12) viability, CellTiter-Glo ATP luminescence, 48 h | inhibition, % (concentration not given with the values) | hit rate 0.17% among 300,000 | AID 1554; in the data active means inhibition above about 50%
PrPC surface inh = cell surface PrPC inhibition, primary TR-FRET screen | TR-FRET read-out | AID 720596 | P04156 | inhibition, % at 13.8 µM | hit rate 0.43% among 370,000; in the data active means inhibition above about 24%; further: 0% = median of the test wells and 100% = reference compound wells
GDH-TPI counter-1 = GDH-TPI coupled enzyme inhibition counter-screen | GDH-TPI coupled enzyme counterscreen, NADH absorbance | inhibition, % at 4.8 µM | hit rate 1.2% among 360,000; in the data active means inhibition above about 30%;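 further: 0% = DMSO wells and 100% = wells lacking the enzyme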
FBA Mtb inh = inhibitors of M. tuberculosis fructose-bisphosphate aldolase. hit rate 2.3% among 360,000. purified M. tuberculosis FBA, fluorescence read-out. inhibition, % at 1 µM. P9WQA3. AID 588726;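 further: 0% = vehicle and 100% = reference inhibitor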
Mtb FBA confirm = confirmation of M. tuberculosis fructose-bisphosphate aldolase inhibitors; purified M. tuberculosis FBA, fluorescence read-out; hit rate 78% among 5,600; inhibition, % at 1 µM; shares compounds with FBA Mtb inh; AID 651616;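 further: 0% = vehicle wells and 100% = reference inhibitor wells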
GDH-TPI counter-2 = GDH-TPI inhibition counter-screen for FBA inhibitors. GDH-TPI coupled enzyme counterscreen, fluorescence. inhibition, % at 1 µM. shares compounds with FBA Mtb inh. AID 652141. hit rate 81% among 5,600; in the data active means inhibition above about 10%
GDH-TPI DR = inhibits GDH-TPI coupling enzymes in dose response; shares compounds with FBA Mtb inh; GDH-TPI coupled enzyme assay, fluorescence, artifact counterscreen; IC50, µM; hit rate 79% among 170; AID 652145; call rule not given here
* hit, by the source's call; i = inactive; / = not tested or not shown; + = active, no number. The list is not random: actives were taken first. Their share in the collection is about 4.2%. Unless noted, no stated cut-off is given here; in the data, active means inhibition above about 27%; inactive means the rest.

SMILES	RecA splice inh	BJeLR viability	PrPC surface inh	GDH-TPI counter-1	FBA Mtb inh	Mtb FBA confirm	GDH-TPI counter-2	others
COc1ccc(C2c3ccccc3NC3C2C(=O)N(Cc2ccc(OC)cc2OC)[C@H]3Cc2ccccc2)cc1 (stereo not given in full)	/	/	-5	/	/	/	/
CCCOc1ccc(CNC(=O)c2ccc3c(c2)N(CC)CCS3)cc1	-1	2	8	1	75*	157*	99*
O=C1CCC(=O)c2ccc3c4c(ccc1c24)CC3	/	/	-10	32*	42*	12	9	GDH-TPI DR=3.6*
Cc1cc(C)cc(Oc2coc3cc(OC(=O)c4cccnc4)ccc3c2=O)c1	4	19	6	5	32*	47*	36*
Cc1cc2nnc(SC(C)C)n2c2ccccc12	0	12	-4	15	28*	130*	103*
CCCCc1cc(=O)oc2cc(C)cc(OCC(=O)NCCN3CCOCC3)c12	-4	-1	-1	15	51*	+	170*
CN(CCO)C(=O)C1CCN(c2ncc(C(F)(F)F)cc2Cl)CC1	1	2	6	4	41*	79*	63*
COC(=O)C(NC(=O)CCc1c(C)nc2c(c(C)nn2-c2ccccc2)c1C)C(C)C (stereo not given)	1	-2	6	4	43*	57*	48*
COc1ccc2c(c1OC)C(=O)N(c1ccccn1)C2	1	8	-3	1	45*	115*	106*
Cc1c(C)c2ccc(OC(C)C(=O)N3CC[C@@]4(O)CCCC[C@H]4C3)cc2oc1=O (stereo not given in full)	/	-5	-9	16	96*	+	+
CC(=O)Oc1ccc(C(=O)Nc2cccc(C(=O)c3cccc(NC(=O)c4ccc(OC(C)=O)cc4)c3)c2)cc1	4	5	7	6	0	/	/
N#Cc1c(N)n(-c2ccc(N)cc2)c2nc3ccccc3nc12	3	2	-25	0	-3	/	/
CCC(=O)c1ccc(/C=C/c2nc3ccccc3n2C)o1	i	-12	-12	11	83*	-5	-5
O=C1N=C(N2CCCCC2)S/C1=C\c1ccc(Cl)cc1	3	1	-4	28	-1	/	/
Cc1[nH]n2c(=O)c3c(nc2c1-c1ccccc1)CCC3	3	-9	-5	12	28*	131*	97*
Cc1c(C)c2ccc(OC(C)C(=O)N3CC[C@@]4(O)CCCC[C@H]4C3)c(C)c2oc1=O (stereo not given in full)	2	-4	-2	9	69*	53*	41*
Cc1nc2ccc(S(=O)(=O)NCC(=O)NCc3ccc(F)cc3)cc2s1	/	/	-3	/	/	/	/
CC(C)(C)Sc1ccc2nc3c(n2c1)CCCC3	2	-1	3	-1	30*	95*	56*
COC(=O)[C@]12C[C@H](CC(=O)N3CCC(c4ccccc4)CC3)C(=O)N(Cc3ccco3)C1=C[C@H](C1CCCC1)O[C@@H]2C	/	/	5	/	/	/	/
CCOc1ccc(S(=O)(=O)NCC2CCCO2)c2cccnc12 (stereo not given)	6	4	-3	1	28*	+	+
COC(=O)c1cc(-c2ccc(Br)cc2)c2c(=O)[nH]c(=O)n(C)c2n1	-2	-7	-3	26	9	/	/
C=CCn1c(SCC(=O)Nc2ccccc2-c2ccccc2)nnc1-c1ccc(Cl)cc1	/	/	8	/	/	/	/
COC(=O)[C@]12C[C@H](CC(=O)N3CCN(C(=O)C4CC4)CC3)C(=O)N(Cc3cccc4ccccc34)C1=C[C@H](C1CCCC1)O[C@@H]2C	/	/	-7	/	/	/	/
C=CCOCCn1[nH]c2ccccc2c1=O	/	/	2	3	47*	130*	108*
C=CCOC/C=C/C#CCN(Cc1ccc(OC)cc1OC)C(=O)Nc1ccccc1	/	/	2	/	/	/	/
SMILES	RecA splice inh	BJeLR viability	PrPC surface inh	GDH-TPI counter-1	FBA Mtb inh	Mtb FBA confirm	GDH-TPI counter-2	others
COC(=O)Cc1c(C)c2ccc(OCC(C)=O)c(C)c2oc1=O	7	-4	7	13	79*	-2	-4
COC(=O)C1CN(Cc2ccc(F)cc2)CCS(=O)(=O)N1Cc1ccccc1 (stereo not given)	/	/	6	/	/	/	/
COc1cc(/C=C/C(=O)Nc2nnc(C(C)(C)C)s2)cc(OC)c1OC	-5	-2	-6	24	13	/	/
CCCc1cc(=O)oc2cc(C)cc(OCC(=O)NC(Cc3ccc(Cl)cc3)C(=O)O)c12 (stereo not given)	-3	-9	-2	5	70*	3	0
O=C(OC12CCCN(C1)/C(=C/c1cccc(Cl)c1)C2)c1ccc(F)cc1 (stereo not given)	/	/	5	/	/	/	/
O=C(Nc1ccc(-c2nc3cccnc3s2)cc1)c1ccco1	-2	19	3	28	29*	10	-2	GDH-TPI DR=3.1*
O=C(Nc1ccc(-c2nc3cccnc3s2)cc1)c1ccc(Br)o1	-2	0	3	19	13	/	/
COC(=O)[C@H](Cc1ccccc1)N1C[C@@H](N2CCC[C@H]2C)CS1(=O)=O	/	/	-3	/	/	/	/
C[C@@H]1/C=C/CC(=O)N[C@H](c2ccc3ccccc3c2)[C@H](C)/C=C/CC(=O)N[C@@H]1c1ccc2ccccc2c1	/	/	-4	/	/	/	/
CC(C)NC(=O)Nc1cccc2c1O[C@H](CN(C)S(=O)(=O)c1ccc(F)cc1)[C@@H](C)CN([C@H](C)CO)C2=O	/	/	-1	-5	1	/	/
CCN(CC)c1ccc2c(C)cc(=O)oc2c1	/	/	2	14	108*	125*	88*
COC(=O)C1=CN(Cc2ccc(C)cc2)C=C(C(=O)OC)C1c1ccc(F)c(F)c1	-36	4	-3	-4	3	/	/
COc1ccc2oc(C(=O)OCC(=O)N3CC(C)OC(C)C3)c(C)c2c1 (stereo not given)	0	-4	5	-11	36*	25	23*
CCCc1nc2c(=O)n(C)c(=O)nc-2n(C)n1	/	/	17	13	-4	/	/
CC(Nc1oc(-c2ccco2)nc1C#N)c1ccccc1 (stereo not given)	3	-5	-1	13	49*	0	-3
CCn1c(C(=O)NCCCc2ccccc2)cc2sccc21	1	3	6	6	1	/	/
CCCCC(=O)NC(c1cccc([N+](=O)[O-])c1)c1ccc2cccnc2c1O (stereo not given)	/	/	9	0	-1	/	/
CCn1c(=O)c2cc(C(=O)N(C)CC(OC)OC)sc2c2ccccc21	1	1	2	21	35*	+	+
COc1ccc(S[C@]2(C(=O)NC3CC3)CC(=O)N[C@@H]2c2ccc(OC)cc2)cc1	/	/	-4	/	/	/	/
CCOC(=O)c1c(C)[n+](-c2ccc(C)cc2)c(CC)c2cc(OC)c(OC)cc12	-2	-3	-16	11	41*	82*	57*
